The record followed here is the supplement of paper PMC13380429.

The test system of the test is Vero E6 infected with SARS-CoV-2. Briefly: SARS-CoV-2 infection rate relative to infected DMSO; higher = more infection, active = 60 or less. Conditions: 24 h.
For the compound `C[N+]1(CCCCC[N+]2(C)CCCC2)CCCC1` [pentolinium] (10 µM), the SARS-CoV-2 infection rate was 102% (inactive).
The same measure for `Oc1ccc(Cl)cc1Cc1cc(Cl)ccc1O` [dichlorophen] (10 µM): 99.5% (inactive).
Take `CC(=O)Nc1nc2c(Oc3cc(-c4ccc(C(F)(F)F)cc4)ncn3)cccc2s1` (10 µM): the SARS-CoV-2 infection rate is 108% (inactive).
Take `Cc1[nH]c(/C=C2\C(=O)Nc3ccccc32)c(C)c1CCC(=O)O` [orantinib] (10 µM): the SARS-CoV-2 infection rate is 92.5% (inactive).
Turning to `CCOc1ccc2nc(S(N)(=O)=O)sc2c1` [ethoxzolamide] (10 µM), the SARS-CoV-2 infection rate is 97.5% (inactive).
In the case of `CNC1CC(c2ccc(Cl)c(Cl)c2)c2ccccc21` (stereo not given) [indatraline] (10 µM), the SARS-CoV-2 infection rate is 114% (inactive).
With `Cc1[nH]c2ccc(Cl)cc2c1C1=CCNCC1` (10 µM), the SARS-CoV-2 infection rate was 76% (inactive).
To `C=C[C@@]1(C)CC(=O)[C@]2(O)[C@@]3(C)[C@@H](O)CCC(C)(C)[C@@H]3[C@H](OC(=O)CCN(C)C)[C@H](OC(C)=O)[C@@]2(C)O1` [colforsin-daproate] (0.833333 µM) belongs 88.5% (inactive).
To `NC[C@H]1O[C@H](O[C@H]2[C@H](O[C@@H]3O[C@H](CO)[C@@H](O)[C@H]3O)[C@@H](O)[C@H](N)C[C@@H]2N)[C@H](N)[C@@H](O)[C@@H]1O` [ribostamycin-sulfate] (10 µM) belongs 105% (inactive); to `Cc1nc(NC(=O)N2CCC[C@H]2C(N)=O)sc1-c1ccnc(C(C)(C)C(F)(F)F)c1` [alpelisib] (10 µM), 113% (inactive); to `CCCCOc1ccc(OCCCN2CCOCC2)cc1` [pramoxine] (10 µM), 106% (inactive).
Regarding `NCCC(O)(P(=O)(O)O)P(=O)(O)O` [pamidronate] (10 µM), the SARS-CoV-2 infection rate was 114% (inactive).
With `O=C(CC12CC3CC(CC(C3)C1)C2)Nc1cccc2nc(NCCNCCO)ccc12` (10 µM), the SARS-CoV-2 infection rate was 116% (inactive).
To `CN1C(=O)COc2c(C(=O)NC3CN4CCC3CC4)cc(Cl)cc21` (stereo not given) [azasetron] (10 µM) belongs 98% (inactive); to `Cc1ccc(C)c(Oc2ccncc2C(=O)N2CCN(C3CC3)c3ccccc32)c1` (10 µM), 108% (inactive).
As to `NCCCC[C@H](NC(=O)[C@@H]1CCCN1C(=O)[C@@H]1CSSC[C@H](NC(=O)CNC(=O)CNC(=O)CN)C(=O)N[C@@H](Cc2ccc(O)cc2)C(=O)N[C@@H](Cc2ccccc2)C(=O)N[C@@H](CCC(N)=O)C(=O)N[C@@H](CC(N)=O)C(=O)N1)C(=O)NCC(N)=O` [terlipressin] (10 µM), the SARS-CoV-2 infection rate was 112% (inactive).
The same measure for `[N-]=[N+]=CC(=O)CC[C@H](N)C(=O)O` [6-diazo-5-oxo-L-norleucine] (10 µM): 93.5% (inactive); for `CCCCC1C(=O)N(c2ccccc2)N(c2ccccc2)C1=O` [phenylbutazone] (10 µM): 97.5% (inactive); for `COc1ccc(NS(=O)(=O)c2sc3ccc(Cl)cc3c2C)cc1N1CCNCC1` (10 µM): 108% (inactive).
For `C=Cc1cc(O)cc2nc(-c3ccc(O)c(F)c3)oc12` [prinaberel] (10 µM), the SARS-CoV-2 infection rate is 96.5% (inactive).
The same measure for `CNC(=O)CN1CCC(Oc2cc3c(Nc4cccc(Cl)c4F)ncnc3cc2OC)CC1` (0.833333 µM): 107% (inactive); for `CC(=O)Nc1ccc(CC(=O)O)cc1` [actarit] (10 µM): 99.5% (inactive).
On to `CO/N=C(\C(=O)N[C@@H]1C(=O)N2C(C(=O)OCOC(=O)C(C)(C)C)=C(/C=C\c3scnc3C)CS[C@H]12)c1csc(N)n1` [cefditoren-pivoxil] (10 µM), for which the SARS-CoV-2 infection rate was 99.5% (inactive).
For the compound `OC[C@H]1O[C@@H](c2ccc(Cl)c(Cc3ccc(O[C@H]4CCOC4)cc3)c2)[C@H](O)[C@@H](O)[C@@H]1O` [empagliflozin] (10 µM), the SARS-CoV-2 infection rate is 106% (inactive).
As for `NCC[C@H](O)C(=O)N[C@@H]1C[C@H](N)[C@@H](O[C@H]2O[C@H](CN)[C@@H](O)[C@H](O)[C@H]2O)[C@H](O)[C@H]1O[C@H]1O[C@H](CO)[C@@H](O)[C@H](N)[C@H]1O` [amikacin] (10 µM), the SARS-CoV-2 infection rate is 91% (inactive).
Consider `COCCOc1cnc2ccn([C@H](C)c3nnc4c(F)cc(-c5cnn(C)c5)cn34)c(=O)c2c1` (10 µM), for which the SARS-CoV-2 infection rate is 105% (inactive).
In the case of `COCCCOc1ccnc(C[S+]([O-])c2nc3ccccc3[nH]2)c1C` (stereo not given) [rabeprazole] (10 µM), the SARS-CoV-2 infection rate is 106% (inactive).
Regarding `CCCCC(=O)N(Cc1ccc(-c2ccccc2-c2nnn[nH]2)cc1)[C@H](C(=O)O)C(C)C` [valsartan] (10 µM), the SARS-CoV-2 infection rate is 98.5% (inactive).
As for `CCC(=O)O[C@]1(C(=O)CCl)[C@@H](C)C[C@H]2[C@@H]3C[C@H](F)C4=CC(=O)C=C[C@]4(C)[C@@]3(F)[C@@H](O)C[C@@]21C` [halobetasol-propionate] (10 µM), the SARS-CoV-2 infection rate is 106% (inactive).
On to `CCN(CC)CCOC(=O)C1(c2ccc([N+](=O)[O-])cc2)CCCC1` [nitrocaramiphen] (10 µM), for which the SARS-CoV-2 infection rate was 104% (inactive).
Consider `CSc1ccccc1OCC(O)CNC(C)C` (stereo not given) [tiprenolol] (10 µM), for which the SARS-CoV-2 infection rate is 110% (inactive).
Turning to `Cc1ccc(NC2=CC(=O)c3sc(C)nc3C2=O)cc1` [ryuvidine] (0.833333 µM), the SARS-CoV-2 infection rate is 104% (inactive).
For the compound `CNC(=O)c1ccc(N2C(=S)N(c3cnc(C#N)c(C(F)(F)F)c3)C(=O)C23CCC3)cc1F` [apalutamide] (10 µM), the SARS-CoV-2 infection rate was 109% (inactive).
The same measure for `NC(=O)NCCN1CCN(c2cccc(C(F)(F)F)c2)CC1` [fluprazine] (10 µM): 106% (inactive); for `C1CCC(NC2CCCCC2)CC1` [dicyclohexylamine] (10 µM): 114% (inactive).
With `CC(C)(C)N1CCC(c2ccccc2)(c2ccccc2)CC1` [budipine] (10 µM), the SARS-CoV-2 infection rate was 76.5% (inactive).
For the compound `CC(C)(c1ccc(O)cc1)c1ccc(O)cc1` [bisphenol-A] (10 µM), the SARS-CoV-2 infection rate is 106% (inactive).
Consider `CNCCCOc1cc(F)c(-c2c(Cl)nc3ncnn3c2N[C@@H](C)C(F)(F)F)c(F)c1` [cevipabulin] (10 µM), for which the SARS-CoV-2 infection rate was 92% (inactive).
The same measure for `CC(C)(C)c1ccc(CN2CCN(C(c3ccccc3)c3ccc(Cl)cc3)CC2)cc1` (stereo not given) [buclizine] (10 µM): 90.5% (inactive); for `CC[C@H](/C=C/[C@@H](C)[C@H]1CC[C@H]2[C@@H]3CC=C4C[C@@H](O)CC[C@]4(C)[C@H]3CC[C@]12C)C(C)C` [Stigmasterol (Stigmasterin)] (10 µM): 116% (inactive).
